Only some compounds are listed: those with a hit (about 0.9% of all), similar ones and a draw of the others.
gsp antag: qHTS for Antagonists of gsp, the Etiologic Mutation Responsible for Fibrous Dysplasia/McCune-Albright Syndrome: qHTS; gsp-mutant cells, cAMP HTRF, 30 min; Potency, µM (series often up to 76.9 µM), most hits filed as inhibitors; 340,000 compounds, 0.4% hits; calls by dose curve; cell line not stated here;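 note: intracellular cAMP measured with PDE inhibitor Ro 20-1724 present during compound exposure; nearly all actives have a fitted effect of over 65% in size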
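HTRF cAMP read-out (cAMP-d2 plus anti-cAMP antibody-K in lysis buffer, 30 min RT). Before lysis, cells are exposed to compounds with […] for 30 min at 37C in DPBS containing Ca/Mg, BSA and Tween 20.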
RXFP1 ag: qHTS Assay for Agonists of the Relaxin Receptor RXFP1. HEK293T-RXFP1 cAMP TR-FRET, 30 min; response scale: percent of porcine relaxin response, buffer zero. Potency, µM (highest dose often 57.5 µM), usual class: activators. 370,000 compounds, 0.3% hits; active = well fitted activation curve with a large enough effect; inconclusive = small, poorly fitted or top-dose-only effect; note: nearly all actives have a fitted effect of over 60% in size
Target sequence (Q9HBX9 whole entry, looked up): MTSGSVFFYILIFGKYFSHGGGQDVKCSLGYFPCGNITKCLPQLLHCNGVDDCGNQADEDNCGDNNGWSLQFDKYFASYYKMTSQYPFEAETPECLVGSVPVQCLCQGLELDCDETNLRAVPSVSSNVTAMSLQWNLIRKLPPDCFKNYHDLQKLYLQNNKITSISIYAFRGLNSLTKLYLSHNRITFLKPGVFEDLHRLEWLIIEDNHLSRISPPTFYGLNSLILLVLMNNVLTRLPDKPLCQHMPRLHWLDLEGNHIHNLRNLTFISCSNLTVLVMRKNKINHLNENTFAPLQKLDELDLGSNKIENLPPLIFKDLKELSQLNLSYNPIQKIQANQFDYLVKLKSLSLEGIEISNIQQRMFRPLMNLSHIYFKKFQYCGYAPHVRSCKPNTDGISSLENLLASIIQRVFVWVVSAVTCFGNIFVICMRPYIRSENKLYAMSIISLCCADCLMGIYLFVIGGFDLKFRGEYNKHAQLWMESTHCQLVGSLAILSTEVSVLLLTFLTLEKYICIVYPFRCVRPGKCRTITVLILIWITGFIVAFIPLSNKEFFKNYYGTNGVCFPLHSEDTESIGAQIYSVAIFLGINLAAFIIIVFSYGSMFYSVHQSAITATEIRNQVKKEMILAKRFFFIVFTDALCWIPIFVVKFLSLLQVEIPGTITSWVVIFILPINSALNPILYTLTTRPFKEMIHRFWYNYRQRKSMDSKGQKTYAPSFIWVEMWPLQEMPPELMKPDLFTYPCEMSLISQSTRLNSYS
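Agonist response is measured as cAMP accumulation in an RXFP1-transfected HEK293T line under PDE4 inhibition. Values are scaled between buffer-only and 29 nM porcine relaxin, and EC50s come from standard Hill equation fits.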
RXFP1 antagonist: qHTS Assay for Antagonists of the Relaxin Receptor RXFP1; Relaxin receptor 1 (Homo sapiens), Q9HBX9; activity change, negative = inhibition, % at 57.5 µM; HEK293-RXFP1, relaxin-stimulated cAMP HTRF, 30 min; hits give low values; 350,000 compounds, 0.59% hits; AID 1259400, 2018;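 active = activity change of -60% or lower, but not beyond a set lower limit; inconclusive = change between -60% and -40%, or beyond the set limit; inactive = change above -40%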
gsp ag: qHTS for Agonist of gsp, the Etiologic Mutation Responsible for Fibrous Dysplasia/McCune-Albright Syndrome: qHTS; gsp mutant cells, cAMP HTRF, 30 min; Potency, µM (series often up to 76.9 µM), actives largely listed as activators; AID 624287, 2012; 340,000 compounds, 0.13% hits; active = well fitted activation curve with a large enough effect; inconclusive = small, poorly fitted or top-dose-only effect, or another doubt; inactive = no such curve, though single readings can be large or run the other way; cell line not stated here;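 note: phosphodiesterase inhibitor Ro 20-1724 added with compounds to block cAMP breakdown; nearly all actives have a fitted effect of over 60% in size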
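Cells stably selected in G418 were plated at 2000/well, grown 16-24 hr, then given compounds in DMSO with the PDE inhibitor […] (300 uM solution added) for 30 min at 37C; cAMP was read by HTRF.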
Hits are given with their value; [ ] = remark or other dose.

How did CCOc1ccccc1NC(=O)CCCc1nc(-c2ccccc2Cl)no1 do in these assays?
RXFP1 ag: inactive; RXFP1 antagonist: inactive

What do the screens show for `CC(=O)N1N=C(c2ccc(C)o2)CC1c1cccc(F)c1` (stereo unspecified)?
gsp antag: inactive; RXFP1 ag: inactive; RXFP1 antagonist: -61; gsp ag: inconclusive

How did CCc1ccc(NC(=O)N(Cc2c[nH]c3ccccc23)C2CCCCC2)cc1 do in these assays?
RXFP1 ag: inactive

How did COc1ccc2[nH]c3c(=O)n(CCCCC(=O)NCCN4CCCC4)c(=S)[nH]c3c2c1 do in these assays?
gsp antag: inactive; RXFP1 ag: inactive; RXFP1 antagonist: inconclusive; gsp ag: inactive

What do the screens show for `Cc1nn(C)c(C)c1N1C(=O)c2cccc3c(N)ccc(c23)C1=O`?
gsp antag: inactive; RXFP1 ag: inactive; RXFP1 antagonist: inactive; gsp ag: inconclusive

What do the screens show for `CCOc1ccc(NC(=O)CCc2c(C)nc3c(c(C)nn3-c3ccccc3)c2C)cc1`?
RXFP1 ag: inactive; RXFP1 antagonist: inactive

Results for OCCNC(=S)NCCc1ccccc1 ?
gsp antag: inactive; RXFP1 ag: inactive; RXFP1 antagonist: inactive; gsp ag: inactive

What do the screens show for `N=C(N)SCc1cn(-c2ccccc2)nc1-c1ccc(Br)cc1`?
RXFP1 ag: inactive; RXFP1 antagonist: -79; gsp ag: inactive[15.4 µM]

Results for O=C(O)c1ccccc1NN=Cc1ccccc1 ?
gsp antag: 25µM; RXFP1 antagonist: inconclusive; gsp ag: inactive

Results for O=C(O)CCCCn1c(SCc2cc(=O)n3cc(Cl)ccc3n2)nc2ccsc2c1=O ?
gsp antag: inactive; RXFP1 ag: inconclusive; RXFP1 antagonist: inactive; gsp ag: inconclusive

What do the screens show for `N=C1N=C(N)c2cc3ccccc3cc21`?
RXFP1 antagonist: -80.4

What do the screens show for `CNC(=O)NC(=O)CSc1nc(-c2cccs2)c(C#N)c(=O)[nH]1`?
gsp antag: inactive; RXFP1 ag: 14µM; RXFP1 antagonist: inactive; gsp ag: inconclusive

Results for COc1ccc(OCCN2C(=O)c3ccccc3C2=O)c([N+](=O)[O-])c1 ?
gsp antag: inactive; RXFP1 ag: inactive; RXFP1 antagonist: inactive; gsp ag: 10µM

How did O=C(CSc1ccc(-c2ccco2)nn1)NCc1ccccc1Cl do in these assays?
gsp antag: inactive; RXFP1 ag: inactive; gsp ag: 11.2µM

Results for O=C(NCc1cccc(Cl)c1)c1cc(COc2ccc3ncccc3c2)on1 ?
gsp antag: 35.5µM; RXFP1 ag: inactive; RXFP1 antagonist: inactive; gsp ag: inactive[15.4 µM]

What do the screens show for `Cc1ccc(CN(C)CC(=O)Nc2ccc3c(c2)CCC3)cc1`?
gsp antag: inactive; RXFP1 ag: inactive; RXFP1 antagonist: -64; gsp ag: inactive

Results for COc1ccc2[nH]c3c(=O)n(CCCCC(=O)N4CCC(C(N)=O)CC4)c(=S)[nH]c3c2c1 ?
gsp antag: inactive; RXFP1 ag: inactive; RXFP1 antagonist: -94.6; gsp ag: inactive

Results for COc1ccc(NC(=O)Nc2ccc3c(c2)N(C)C(=O)CS3)cc1Cl ?
gsp antag: 50µM; RXFP1 ag: inactive; RXFP1 antagonist: inconclusive; gsp ag: inactive

What do the screens show for `CCOc1ccccc1NC(=O)C(C)Sc1cc(-c2ccccc2)nc(C)n1` (stereo unspecified)?
RXFP1 ag: inactive; RXFP1 antagonist: inactive

How did CCOC(=O)CC(=O)CSc1nc2ccsc2c(=O)n1Cc1ccccc1 do in these assays?
RXFP1 ag: inactive; RXFP1 antagonist: inactive

How did O=C(Nc1sc2c(c1C(=O)O)CCC2)c1ccccc1 do in these assays?
gsp antag: 22µM; RXFP1 ag: inactive; RXFP1 antagonist: inactive; gsp ag: inactive

Results for COc1cccc(S(=O)(=O)Nc2ccc(C(=O)Nc3ccncc3)cc2)c1 ?
gsp antag: inactive; RXFP1 ag: inactive; gsp ag: inactive

How did O=C(O)c1ccccc1NS(=O)(=O)c1ccc(N/N=C/c2ccc(O)c(O)c2)c([N+](=O)[O-])c1 do in these assays?
gsp antag: inactive; RXFP1 antagonist: inactive; gsp ag: inactive

Results for O=C(CCN1C(=O)/C(=C/c2ccccc2F)SC1=S)Nc1cccnc1 ?
gsp antag: inconclusive; RXFP1 ag: inactive; RXFP1 antagonist: inactive; gsp ag: inactive

Results for CCc1nnc(NC(=O)c2nc(S(=O)(=O)Cc3ccccc3)ncc2Cl)s1 ?
gsp antag: inconclusive; RXFP1 ag: inactive; RXFP1 antagonist: inactive; gsp ag: inactive[15.4 µM]

Results for COc1ccccc1NC(=O)c1ccc(-c2nn(C)c(=O)c3ccccc23)cc1 ?
gsp antag: 40µM; RXFP1 ag: inactive; RXFP1 antagonist: inactive; gsp ag: inactive[15.4 µM]

Compound activity from PubChem.
